# Data published in PubChem BioAssay AID504332 (National Center for Advancing Translational Sciences (NCATS), 2011).
# Several values for one entry are separate records, joined by “and”; a condition that tells them apart may be missing. Equal entries are not always repeated. Among all 350,000 compounds or so, about 31,000 (8.9%) were called active. About 15% were inconclusive and are not listed. The call rests on the fitted dose curve; in most records, active means well fitted inhibition curve with a large enough effect; inconclusive means small, poorly fitted or top-dose-only effect; inactive means no such curve, though single readings can be large or run the other way. The full list was thinned out, with actives kept by preference. Where a structure was tested more than once in an assay, its records may differ in their call.
# Target: Histone-lysine N-methyltransferase EHMT2 (Homo sapiens) (UniProt Q96KQ7)
# Sequence (Q96KQ7 913-1193 limits assumed): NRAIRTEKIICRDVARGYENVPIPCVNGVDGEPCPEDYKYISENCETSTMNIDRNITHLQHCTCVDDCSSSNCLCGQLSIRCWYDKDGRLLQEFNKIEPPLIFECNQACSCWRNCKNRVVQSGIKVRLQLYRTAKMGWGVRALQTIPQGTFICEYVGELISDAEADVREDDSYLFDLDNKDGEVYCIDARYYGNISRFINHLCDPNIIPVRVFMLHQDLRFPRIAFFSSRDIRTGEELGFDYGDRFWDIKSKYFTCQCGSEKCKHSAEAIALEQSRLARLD
# Assay: qHTS Assay for Inhibitors of Histone Lysine Methyltransferase G9a; further: nearly all actives have a fitted effect of over 75% in size
# Conditions: G9a H3K9 monomethylation, AlphaScreen, 2 h; series mostly up to 59 µM; activity, negative = inhibition: at the top concentration
# Outline: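 Enzyme 20 nM + cpd, 15 min RT; add b-H3K9 pep 500 nM / SAM 20 uM; 2 h RT; anti-H3K9me1 Ab 0.5 ug/mL + SA donor / anti-rabbit acceptor beads 20 ug/mL each, 10 min; AlphaScreen read.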
# On the % scale 0 is the no-effect control and ±100 the full control effect; potency means the concentration at half of the fitted maximal effect.
Compound,"activity, negative = inhibition",Potency
CCCCn1c(N)c(N(CC(C)C)C(=O)c2cnc(C)cn2)c(=O)[nH]c1=O,-29.2% [at 102 µM] (inactive),–
O=C1c2ccccc2C(=O)C1c1ccccc1,–,inactive and 35.5 µM (active)
CCN(C(=O)CSc1ncnc2sccc12)c1c(N)n(Cc2ccccc2)c(=O)[nH]c1=O,-8.47% (inactive),–
CC(C)c1ccc(C(=O)NCCCc2ccccc2)cc1,68.5% (inactive),–
CC1Cc2ccccc2N1CC(=O)Nc1ccc(S(N)(=O)=O)cc1 (stereo not drawn),-108% (inactive),–
O=C(CN1C(=O)NC2(CCCCC2)C1=O)N1CCN(C(=O)c2cccs2)CC1,-17% [at 2.33 µM] (inactive),–
CCOc1ccc(NC(=O)CN(C)C(=O)Cn2c(=O)cnc3ccccc32)cc1OCC,19.7% (inactive),–
CCN(CC)S(=O)(=O)c1ccc2c(c1)nc(CN(C)C(=O)Nc1ccc(Cl)cc1)n2C,1.45% [at 12.7 µM] (inactive),–
COc1ccc(CNC(=O)COc2ccccc2C(=O)c2cnn(-c3ccccc3)c2)cc1OC,13.3% [at 12.7 µM] (inactive),–
CCc1ccc(-c2cc3c(=O)n(CC(=O)NCCCN4CCN(Cc5ccccc5)CC4)nc(C)n3n2)cc1,18% [at 102 µM] (inactive),–
COc1ccccc1N1CCN(C(=O)c2cc(-c3ccc(Cl)c(Cl)c3)on2)CC1,10.8% (inactive),–
COc1cccc(OCC(=O)Nc2ccccc2C(N)=O)c1,6.62% [at 12.7 µM] (inactive),–
COc1ccc(Cl)cc1NC(=O)CN(C)C(=O)c1ccc2n[nH]nc2c1,15.9% [at 12.7 µM] (inactive),–
COC(=O)c1ccc(COC(=O)C2CCN(S(=O)(=O)c3c(Cl)cccc3Cl)CC2)o1,–,35.5 µM (active)
COc1cccc(CNC(=O)C2CCN(S(=O)(=O)c3ccc4c(ccn4C)c3)CC2)c1,9.97% (inactive),–
CCN(CC)c1ccc2cc(C(N)=O)/c(=N\NC(=O)c3ccncc3)oc2c1,-44.1% [at 102 µM] (inactive),–
O=C(NCCC1CCCCN1S(=O)(=O)c1cccs1)C(=O)Nc1ccc(F)cc1F (stereo not drawn),-3.33% [at 0.501 µM] (inactive),–
CCNS(=O)(=O)c1cc(-c2nnc(Nc3cccc(C(F)(F)F)c3)c3ccccc23)ccc1C,-24.3% (inactive),–
Cc1ccc(S(=O)(=O)N2CCCCC2)cc1C(=O)N(C)CC(=O)Nc1cccc(F)c1,-21.7% [at 102 µM] (inactive),–
CN(CC(=O)NCc1ccncc1)S(=O)(=O)c1ccc(Br)cc1,9.67% [at 102 µM] (inactive),–
COc1cn(CC(=O)Nc2cccc(C)c2C)c(CN2CCCCC2)cc1=O,4.69% (inactive),–
COc1cc(C(=O)Nc2ncccc2C)ccc1OCC(=O)N1CCOCC1,19.4% (inactive),–
CCC1=Nc2cc(C(=O)NCCN3CCCC3)ccc2Sc2ccc(C)cc21,6.23% (inactive),–
CCCCCCSc1ccc([C@@H]2[C@@H]3C(=O)N(CC)C(=O)[C@@H]3[C@]3(C(=O)OC)CCCCN23)cc1OC,2.26% [at 2.33 µM] (inactive),–

Compound,"activity, negative = inhibition",Potency
O=C(Cn1cc(SCc2cccc(Cl)c2)c2ccccc21)N1CCCCC1,2.69% (inactive),–
COc1ccc(C(=O)NNC(=S)NC(=O)c2ccccc2)cc1,–,22.4 µM (active)
CC(Oc1ccc(Br)cc1)C(=O)NC1CCCCCC1 (stereo not drawn),35.3% [at 12.7 µM] (inactive),–
O=C(Cc1cc(=O)[nH][nH]1)N/N=C/c1ccccc1[N+](=O)[O-],9.5% [at 102 µM] (inactive),–
COc1ccc(NC(=O)CN(C)C(=O)c2ccc(NC3CC3)c([N+](=O)[O-])c2)cc1,-3.73% [at 2.33 µM] (inactive),–
CC1CC(C)CN(C(=O)COC(=O)c2ccc3ncsc3c2)C1 (stereo not drawn),-10.9% [at 12.7 µM] (inactive),–
C=CCOc1ccc(C(=O)Nc2ccccc2C(=O)N2CCCC2)cc1,0.754% [at 102 µM] (inactive),–
O=C(COC(=O)c1ccccn1)NNC(=O)c1ccc([N+](=O)[O-])cc1,6.96% [at 102 µM] (inactive),–
Cc1cc(C)c(/C=C2\C(=O)Nc3ccccc32)[nH]1,-50.4% [at 12.7 µM] (inactive),4.47 µM (active) and 16.8 µM (active)
O=C(CN1C(=O)C2C3C=CC(C3)C2C1=O)Nc1nc(-c2ccccn2)cs1 (stereo not drawn),–,39.8 µM (active)
CCCn1c(N)c(N(CCOC)C(=O)C2CCCC2)c(=O)[nH]c1=O,15% [at 2.33 µM] (inactive),–
O=C(NCCc1ccco1)C(=O)NCCC1CCCCN1S(=O)(=O)c1ccccc1 (stereo not drawn),10.9% [at 0.501 µM] (inactive),–
Cc1ccc(-n2c(SCC(=O)N3c4ccccc4Sc4ccccc43)nnc2-c2ccncc2)cc1,-5.41% (inactive),–
CS(=O)(=O)c1ccc(Cl)c(NC(=O)COC(=O)c2cccc(S(=O)(=O)N3CCCC3)c2)c1,–,56.2 µM (active)
Cc1ccc(-c2cc(C(=O)N/N=C/C=C/c3ccco3)c3ccccc3n2)cc1C,–,44.7 µM (active)
Oc1cc2c(cc1O)CN(C(=S)NCCc1ccc(Cl)cc1)CCC2,–,3.55 µM (active) and 2 µM (active) and 4.74 µM (active)
COC(=O)Cn1cc(C(=O)c2cccs2)c2ccccc21,10.8% [at 12.7 µM] (inactive),–
COc1ccccc1CNC(=O)CCCCn1c(=O)c2ccccc2n(CC(=O)Nc2cc(Cl)ccc2C)c1=O,-19.7% (inactive),–
CCOC(=O)c1cc(-c2ccccc2C)n(Cc2cc(C)no2)n1,-5.1% [at 0.501 µM] (inactive),–
O=C(CSCc1c(Cl)cccc1Cl)NN1C(=O)c2ccccc2C1=O,-11.1% [at 2.33 µM] (inactive),–
COc1ccccc1NC(=O)CSc1nc2sc3c(c2c(=O)n1-c1ccccc1)CCN(C)C3,–,39.8 µM (active)
CC(=O)Nc1ccc(OCC(=O)NCc2ccc(C)cc2)cc1,-2.76% [at 102 µM] (inactive),–
CN(C)S(=O)(=O)c1cc(NC(=O)CN2C(=O)NC3(CCCc4ccccc43)C2=O)ccc1Cl (stereo not drawn),-7.78% (inactive),–
